Measured values taken from article PMC7819943, “Rice protein-binding microarrays: a tool to detect cis-acting elements near promoter regions in rice”.
Over roughly 68,000 sequences, “fluorescence intensity (a.u.)” has its median near 9,100; the highest 2% begin near 16,000. What follows is part of a selection rich in the highest values, with near analogues and random picks from the rest.

Biological target: OsWRKY34 (Oryza sativa, UniProt Q0JBA9 1-250)
Test: protein-binding microarray (RPBM); PBS, 2% BSA, 51.3 ng/ul salmon testes DNA, 50 uM zinc acetate, 200 nM TF, 25 C, 1 h; high values mean tight binding
Settings: protein: recombinant; tags: N-terminal polyhistidine and DsRed monomer fusion (pET32a); label: CyDye5-dUTP incorporated in the synthesized complementary strand; 3' TTTTT single-stranded linker to array surface; dsDNA, one strand shown
Summary of the method: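 Binding signal is defined as the fluorescence intensity of each feature in arbitrary units, read on an Axon 4000B scanner. Transcription factors with N-terminal polyhistidine and DsRed fusions came from E. coli BL21-CodonPlus and were purified on Ni–NTA. They were incubated at 200 nM for 1 h at 25 °C on a custom Agilent array that had been made double-stranded with Cy5-dUTP, with 50 µM zinc acetate present, and the array was washed.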

OsWRKY34, sequence (Q0JBA9 entry or part of it): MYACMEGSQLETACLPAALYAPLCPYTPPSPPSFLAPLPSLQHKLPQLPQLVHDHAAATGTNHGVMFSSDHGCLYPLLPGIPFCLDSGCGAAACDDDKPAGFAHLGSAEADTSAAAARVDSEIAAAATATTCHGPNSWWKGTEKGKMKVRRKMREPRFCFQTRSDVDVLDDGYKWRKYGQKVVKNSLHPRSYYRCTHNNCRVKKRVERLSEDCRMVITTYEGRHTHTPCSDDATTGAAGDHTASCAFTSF

| Sequence | binding signal |
| --- | --- |
| ATGACATACTAATAGATGATACTATTGACTTTTTTTCTATCGGAGTCACCTAGTGCAG | 9980 fluorescence intensity (a.u.) |
| CTTGCCATGGTGTTGATTTGGGGCGGGAAGAAGCATCGGGCGGAGTCACCTAGTGCAG | 16800 fluorescence intensity (a.u.) |
| GCCTCCGCCGCCGCCGCCGCCGCCGCGTCGTCTCCGACCGCGGAGTCACCTAGTGCAG | 9710 fluorescence intensity (a.u.) |
| CCTCCGCTTCTTCGCCGCCGCCGCCATCCCGCCCTAGCGACGGAGTCACCTAGTGCAG | 9070 fluorescence intensity (a.u.) |
| TGTTGATTTTTTAAAATATGTTTGACCGTTCGTCTTATTCCGGAGTCACCTAGTGCAG | 10700 fluorescence intensity (a.u.) |
| TACTACCTCCGTTTTTAATAGATGACGCCGTTGACTTTTTCGGAGTCACCTAGTGCAG | 23700 fluorescence intensity (a.u.) |
| TATTTTAATGTATGACGCCGTTGACTTTTTAATCAATGTTCGGAGTCACCTAGTGCAG | 29100 fluorescence intensity (a.u.) |
| GCTAGGGTTTTTGGGTTCACTTTGAGGCTGTTTGGTTGGTCGGAGTCACCTAGTGCAG | 15100 fluorescence intensity (a.u.) |
| CTTTCCTGCACCTCCACTTTATTTAGTTCATTAATTGAATCGGAGTCACCTAGTGCAG | 8660 fluorescence intensity (a.u.) |
| TGCTAAAAAGTCAACGGTGTCAAACATTTCGAAACGGAGGCGGAGTCACCTAGTGCAG | 10900 fluorescence intensity (a.u.) |
| GCGGAGGAAAGGTGGGGTGGTAAAAAACGGAAAAACCGGACGGAGTCACCTAGTGCAG | 8960 fluorescence intensity (a.u.) |
| GGTGGCGGTTGCGGGTGGAGGGCCGCGGCGGTGCGACGAACGGAGTCACCTAGTGCAG | 8480 fluorescence intensity (a.u.) |
| TCTCGTGTTCCTCTTCACTACCACTTCTAGAAGCTTCCTCCGGAGTCACCTAGTGCAG | 8020 fluorescence intensity (a.u.) |
| TGACAGTGTGATGTGCTTGTTCGCTCTGATTTGATTTTGGCGGAGTCACCTAGTGCAG | 8050 fluorescence intensity (a.u.) |
| AGTTCACTTTAGGTCCCTCTATTTGTCGTCCAGTCTGATTCGGAGTCACCTAGTGCAG | 8180 fluorescence intensity (a.u.) |
| CTCGTCATTGTTCCCATGTTTTTCTATTTCATTTCTAATTCGGAGTCACCTAGTGCAG | 9350 fluorescence intensity (a.u.) |
| TTTGGTAAGATTTGAACGGTTGGTTGTATAGGTCATTGACCGGAGTCACCTAGTGCAG | 16900 fluorescence intensity (a.u.) |
| CGCCGAGGGGAGGGGAGGGGAGGTTGCCATTGTTGTCCATCGGAGTCACCTAGTGCAG | 22000 fluorescence intensity (a.u.) |
| GCGCGGCGTTGTTGGGTGTGTTCGTGAATCGGGCGGGATGCGGAGTCACCTAGTGCAG | 10500 fluorescence intensity (a.u.) |
| GTTTCCATAGCATTACACTTTTGTAACTATTATTGTTTTGCGGAGTCACCTAGTGCAG | 9760 fluorescence intensity (a.u.) |
| ACTGTTCGTTTTTCCACTTAAGTTCTGCTTGGTTTTTTTTCGGAGTCACCTAGTGCAG | 16600 fluorescence intensity (a.u.) |

| Sequence | binding signal |
| --- | --- |
| AGCTTCCTCCGTTTTTTTCTTTCTTTCTTTCTTTTTTTTTCGGAGTCACCTAGTGCAG | 11800 fluorescence intensity (a.u.) |
| AACTAACTGGCACGCCCTCATATCACCAACCTTTGGACCTCGGAGTCACCTAGTGCAG | 8560 fluorescence intensity (a.u.) |
| CACCATCCATGCATATGCATCTTGTAGTTATTGCTTGCTCCGGAGTCACCTAGTGCAG | 9580 fluorescence intensity (a.u.) |
| GAGGGCAAGGGCGGCGGGTCTAACACAACACAATAAGAGTCGGAGTCACCTAGTGCAG | 9470 fluorescence intensity (a.u.) |
| GTGGGTGGTTGGTGGTGGTGGTGGTGGTGGTGATCTTTGGCGGAGTCACCTAGTGCAG | 23900 fluorescence intensity (a.u.) |
| TCTCTCTGTGTGTGTTTGTGTCATATATGAGTTTGTGGGTCGGAGTCACCTAGTGCAG | 9570 fluorescence intensity (a.u.) |
| CCGGGGCCGGCAGCGGCGGGCGGGCGGGCTCGAGCGGTGGCGGAGTCACCTAGTGCAG | 9020 fluorescence intensity (a.u.) |
| GGCCTCGTCTCCTACCTCGCCGACCCCGACCCCGACCACGCGGAGTCACCTAGTGCAG | 8440 fluorescence intensity (a.u.) |
| CGGGCGGGGCGGGGCGGGTTCGCTCGTCGGATGTGTGGATCGGAGTCACCTAGTGCAG | 23900 fluorescence intensity (a.u.) |
| GGGAATATTAGTGGGATGGGGATGAGGAATTGAGGAAGAACGGAGTCACCTAGTGCAG | 13400 fluorescence intensity (a.u.) |
| GACAACCTGGAGCCCGACGACGACGAGGGGATGGGGAGGGCGGAGTCACCTAGTGCAG | 8810 fluorescence intensity (a.u.) |
| ATACTCTCATTTTTGTTTGCTCTATTCTTTGCTTTTAGAACGGAGTCACCTAGTGCAG | 10200 fluorescence intensity (a.u.) |
| TGACGACGCCATTGACTTTTGAACACATGTTTGACCATTCCGGAGTCACCTAGTGCAG | 15900 fluorescence intensity (a.u.) |
| CTATAAATACACGACGTCTCTCCGCTGGCTTACACACAACCGGAGTCACCTAGTGCAG | 10100 fluorescence intensity (a.u.) |
| TCACGTTCAACGTTTGACTGTTCGTCTTATTTAAAATTTTCGGAGTCACCTAGTGCAG | 8400 fluorescence intensity (a.u.) |
| TCCGTATTTTAATGTATGACGCCGTTGACTTTTTATCCAACGGAGTCACCTAGTGCAG | 21400 fluorescence intensity (a.u.) |
| TTTTGGTGGGTGGGTTTGGGACGTTGGATTGGTGGTGGACCGGAGTCACCTAGTGCAG | 12600 fluorescence intensity (a.u.) |
| AGCCACAAATCCTTATTCGTTCAATTGTTTTTCTTCCTCTCGGAGTCACCTAGTGCAG | 8140 fluorescence intensity (a.u.) |
| CTGATTTGCGGGTTCCACATGGATTTTATTTTTTTGTTTCCGGAGTCACCTAGTGCAG | 11400 fluorescence intensity (a.u.) |
| ATCGCCGCAACCACCAACCTCTCGAGGCCGTTCGAATCCCCGGAGTCACCTAGTGCAG | 12300 fluorescence intensity (a.u.) |
| ACCTGTGCTTGATGGGATGGAAGCTTGGATTAGGTTGGTTCGGAGTCACCTAGTGCAG | 8560 fluorescence intensity (a.u.) |
